# From PubChem BioAssay
# A selection: hits, their analogues and other compounds. The true share with any hit is near 1.5%.
# NadD inh – blocks S. aureus nicotinate mononucleotide adenylyltransferase; 360,000 tested, 0.78% active; inhibition, % at 20 µM; purified NadD enzyme, colorimetric absorbance read-out; AID 602399; in the data active = inhibition above about 26%
# Neddylation inh – inhibitors of human cullin neddylation | AID 651699 | 360,000 tested, 0.58% active | TR-FRET cullin neddylation, biochemical | P61081+Q13564 | inhibition, % at 25 µM; in the data active = inhibition above about 36%
# GC-B act – GC-B (human) receptor activation; activation, % at 10 µM; 370,000 tested, 0.11% active; HEK293-GC-B cells, CNP EC30, cGMP TR-FRET; 0% at EC30 CNP, 100% saturating CNP;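 active = activation at 10 µM reaching about 35% in either raw or pattern-adjusted values, limit read from the data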
# NPR1 activator – GC-A (human) enzyme activation; HEK293 GC-A cells, cGMP TR-FRET, EC30 ANP; 0% at EC30 ANP, 100% saturating ANP; P16066; 370,000 tested, 0.14% active; AID 1671463; activation, % at 10 µM; in the data active = activation above about 40%
# Neddyl conf – cullin neddylation inhibition, confirmation. shares compounds with Neddylation inh. AID 652217. calls only at 25 µM. TR-FRET cullin neddylation biochemical assay. 1,800 tested, 13% active; in the data active = inhibition above about 40%;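 note: neddylation substrate is the cullin 1 ring ligase complex with SKP2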
# * = called active by the depositor; i = inactive; / = no result given; + = active, no number.
SMILES,NadD inh,Neddylation inh,GC-B act,NPR1 activator,Neddyl conf
CCOC(=O)C1=C(N)Oc2cc(O)ccc2C1c1ccc(C)cc1 (configuration not stated),9.5,5.8,0.2,48.6*,/
Cc1ncc(CC(=O)n2cc(C(=O)c3cc(F)ccc3O)cn2)s1,-2.4,41.2*,-2.9,-3.0,i
Cc1[nH][nH]c(=O)c1C(c1c(C)[nH][nH]c1=O)c1cn(Cc2ccc(Cl)c(Cl)c2)c2ccccc12,37.3*,-5.6,-9.0,-17.4,/
COC(=O)c1[nH]c2ccc(C)cc2c1NC(=O)CCN1CCN(Cc2ccc3c(c2)OCO3)CC1,-5.9,42.3*,4.7,-2.7,i
C=CC(=O)NC1CCCCN(C)C1=O (configuration not stated),/,/,-3.8,4.7,/
CCN1CCCC1CNC(=O)c1ccc2c(=O)n(CCOC)c(=O)[nH]c2c1 (configuration not stated),0.3,44.1*,1.2,1.5,i
CCOC(=O)c1csc(NC(=O)C2CCCN(S(=O)(=O)c3ccccc3[N+](=O)[O-])C2)n1 (configuration not stated),/,/,5.1,-0.7,/
COc1cc(C#Cc2c(-c3cncn3C)n(C)c3ccc(-c4cc(OC)c(OC)c(OC)c4)cc23)cc(OC)c1,24.6,/,5.2,1.0,/
CS(=O)(=O)Nc1ccccc1C(=O)N1CCCC1,-6.0,-1.4,3.1,-2.7,/
COC(=O)[C@]12C[C@H](CC(=O)N3CCC(c4ccccc4)CC3)C(=O)N(Cc3ccc(Cl)cc3Cl)C1=C[C@H](C(C)(C)C)O[C@@H]2C,/,/,6.3,-0.8,/
CCN(CC)c1ccc(/C=N/n2nnnc2N)c(O)c1,12.0,41.4*,-8.8,-0.6,+
Cc1cc(N/N=C/c2cccc(Cl)c2)nc(NCc2ccccc2)n1,4.4,16.4,-6.9,2.3,/
NC(=O)c1nn(-c2ccccc2)nc1NC(=O)CN1CCCCC1,-3.7,45.5*,6.4,-1.7,i
COc1ccc2c(C(=O)CN3CCN(c4ccccc4)CC3)c[nH]c2c1,7.0,0.4,-1.9,1.5,/
CC(=O)Oc1cccc(N2C(=O)c3cccc4c([N+](=O)[O-])ccc(c34)C2=O)c1,-2.2,1.1,-6.0,3.0,/
CC(=O)Nc1nc(CC(C)C)cc(-c2ccco2)c1C#N,-4.5,44.7*,5.0,5.8,i
C/C(=N\NC(=O)c1c(Cl)cnn1C)c1ccc(NC(=O)c2ccc(Br)o2)cc1,-2.3,40.9*,-6.0,2.8,i
CC(=O)c1sc2nc(-c3cccs3)ccc2c1N,18.9,20.6,-2.1,-1.3,/
COc1cc(/C=C(\CC(=O)O)c2nc3ccccc3s2)ccc1OCC(=O)Nc1ccccc1F,16.8,35.6*,-4.9,1.8,i
CS(=O)(=O)Nc1ccccc1C(=O)Nc1cccc(Cl)c1,-2.9,47.1*,2.4,0.8,/
CCc1nc(Nc2ccc(N3CCN(C(C)=O)CC3)cc2)c2oc3ccccc3c2n1,-1.9,38.3*,19.6,14.9,i
O=C(NC1CCCc2ccccc21)c1cccc(Br)c1 (configuration not stated),-3.9,1.2,-4.3,-5.4,/
COc1cc(C2C(C#N)=C(N)N(c3ccc(F)cc3)C3=C2S(=O)(=O)CC3)ccc1O (configuration not stated),14.2,47.4*,-6.5,-0.5,i
Cc1cc(C)cc(Oc2nc3ccccn3c(=O)c2/C=C(\C#N)C(=O)NC2CCS(=O)(=O)C2)c1 (configuration not stated),-3.1,47.5*,-4.2,-0.7,i
C[C@H]1Cn2cnc(C(=O)N3CCN(c4ccccc4)CC3)c2C(=O)N1,/,/,-3.2,-2.7,/
SMILES,NadD inh,Neddylation inh,GC-B act,NPR1 activator,Neddyl conf
COc1ccc(C(CC(=O)N2CCN(c3ccccc3)CC2)c2c(OC)cc(OC)c3ccc(=O)oc23)cc1 (configuration not stated),5.0,33.3*,-11.0,-8.7,i
CC(=O)NC(c1ccc(C(C)C)cc1)c1c(O)ccc2ccccc12 (configuration not stated),1.4,23.3,-6.6,47.2*,/
OC1CCN(c2c3c(nc4cc(-c5ccc(F)cc5)nn24)CCC3)CC1,8.5,44.9*,1.5,-5.9,i
COc1ccc(-c2cn3cccnc3n2)cc1NC(=O)C1CCCC1,4.5,40.2*,-1.0,3.3,i
O=[N+]([O-])c1ccc(Sc2nc3ccccc3[nH]2)c(Cl)c1,/,/,2.7,0.2,/
Cn1nnnc1SCC(=O)Nc1nn(-c2ccccc2)nc1C(N)=O,-4.1,/,1.8,-0.7,/
Clc1ccc(CN2CCN(N=Cc3ccncc3)CC2)cc1,/,/,2.7,-0.2,/
CC(C)C[C@H]1COc2cc(Br)ccc2S(=O)(=O)N1Cc1cn(Cc2ccc(F)cc2)nn1,/,/,6.8,1.0,/
COc1ccc(C2C3=C(Nc4ncnn42)c2ccccc2CCC3)cc1 (configuration not stated),7.4,43.6*,-3.4,-18.7,i
COC(=O)C1=C(C)N(Cc2cccc(C(F)(F)F)c2)C(=NCc2ccc(OC)cc2)NC1c1ccc(F)cc1 (configuration not stated),/,/,-17.2,-19.9,/
COC(=O)c1ccc(CNC(=O)COC(=O)/C=C/c2cccc(OC)c2)cc1,-5.5,46.0*,-0.2,-3.4,i
